Laboratory results published in PubChem BioAssay (NCATS).
Unmarked numbers belong to inactive results. Records with an inconclusive call do not appear. Entries that show only a call come without a potency. Calls of active or inactive are those of the source. Unless noted, calls follow the shape of the dose curve; as a rule, active = well fitted curve in the direction sought with a large enough effect; inconclusive = small, poorly fitted or top-dose-only effect, or another doubt; inactive = no such curve, though single readings can be large; an effect the other way counts as inactive or inconclusive.

How the values were obtained:
[1] = P-glycoprotein substrates identified in KB-8-5-11 adenocarcinoma cell line, qHTS therapeutic library screen (AID 1346987); also: nearly all actives have a fitted effect of over 65% in size; also: potency is read from the fitted curve at half-maximal effect; as to activity change, negative = cytotoxicity: series mostly up to about 44 µM
Summary of the method: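 Steps: plate 500 KB-8-5-11 cells/well in DMEM + 10% FCS (colchicine removed); pin compounds in dose-response; incubate 72 h, 37 degree C, 5% CO2; add CellTiter-Glo, 5 min; read luminescence.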

[2] = Natriuretic polypeptide receptor (hNpr1) antagonism - Pilot counterscreen GloSensor control cell line (AID 1347045; calls by dose curve; also: series mostly up to about 38 µM)
Procedure: (§1) F. Fan, B. F. Binkowski, B. L. Butler, P. F. Stecha, M. K. Lewis, K. V. Wood, Novel genetically encoded biosensors using firefly luciferase. ACS Chem Biol 3, 346-351 (2008).
(§2) PROTOCOL TABLE (as described by Inglese J, Shamu CE and Guy RK. 2007)
(§3) SEQUENCE No. (e.g., 1, 2, 3, etc.); […] (e.g., Cells, Incubation, Reagent, etc.); VALUE and DESCRIPTION.
1. Cells. Seed 1500 HEK293 cGMP-sensor cells per well in 4uL into Greiner 1536-well white/solid bottom high base, TC plates.
(§4) 2. Incubation. Incubate plated cells at 37C in 5% CO2, 95% RH overnight.
(§5) 3. Reagent. Add 1uL per well GloSensor reagent from Promega (2% final concentration) or CO2 independent media vehicle control to respective columns of Greiner 1536-well plates.
4. Incubation. Incubate plated cells at room temperature for 2 h, protect from light.
(§6) 5. Compounds. Library compounds and DMSO vehicle control added at 23nL per well, transferred by Pin Tool.
6. Incubation. Incubate plated cells for 30 min. at room temperature, protect from light.
(§7) 7. […] GloSensor baseline pre-read luminescence measured using CCD-based camera (Viewlux). […]
10. […] GloSensor post-SNP luminescence measured using CCD-based camera (Viewlux). […]
(§8) 1. […] Cells counted with Invitrogen Countess (30,000,000 - 50,000,000 cells/flask). […]
7. Read GloSensor + Antagonist/Compound baseline Luminescence on the ViewLux [Exposure, 30 s; Gain, High; Speed, Slow; Binning, 2X] […]
10. Read final luminescence on the ViewLux. […]

[3] = target: Atrial natriuretic peptide receptor 2 (Homo sapiens) (UniProt P20594); test: Natriuretic polypeptide receptor (hNpr2) antagonism - Pilot subtype selectivity assay (AID 1347050; calls by dose curve)
Procedure: as §1, §2, §3
1. Cells. Seed 1500 HEK293 cGMP-sensor cells expressing hNpr2 per well in 4uL into Greiner 1536-well white/solid bottom high base, TC plates.
as §4, §5
4. Incubation. Incubate plated cells at ambient temperature for 2 h., protect from light.
as §6
6. Incubation. […]
as §7
10. […] GloSensor post-hNppC luminescence measured using CCD-based camera (Viewlux). […]
as §8
7. Read cellular baseline GloSensor luminescence in presence of test library compounds on the ViewLux [Exposure = 10 s.; Gain = High; Speed = Slow; and Binning = 2X.] […]

[4] = target: T1, Tyrosine-protein phosphatase non-receptor type substrate 1 (Homo sapiens) + Leukocyte surface antigen CD47 (Homo sapiens) (UniProt P78324+Q08722); test: CD47-SIRPalpha protein protein interaction - LANCE assay qHTS validation (AID 1347057; active = well fitted curve in the direction sought with a large enough effect in the signal ratio, with a control signal flat, not every such curve was filed as active; the % refers to the signal ratio; also: series mostly up to about 38 µM)
Summary of the method: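 First, His-tagged CD47 and Eu-labelled anti-His antibody met the compound for 30 min; next, site-specifically biotinylated SIRPalpha was added for 30 min; finally streptavidin-APC was added before reading the TR-FRET ratio.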

[5] = target: T1, Tyrosine-protein phosphatase non-receptor type substrate 1 (Homo sapiens) + Leukocyte surface antigen CD47 (Homo sapiens); test: CD47-SIRPalpha protein protein interaction - HTRF assay qHTS validation (AID 1347058; active = well fitted curve in the direction sought with a large enough effect in the signal ratio, not every such curve was filed as active; the % refers to the signal ratio;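 also: recombinant soluble extracellular CD47 with His tag and biotinylated SIRPalpha domains; series mostly up to about 38 µM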)
Summary of the method: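 TR-FRET read (Ch1/Ch2 ratio) of soluble extracellular CD47 and Avi-biotinylated SIRPalpha domains in PBS pH 7.4 with 0.05% IGEPAL; 7-point compound titration. Sequential 30 min room-temperature steps; non-biotinylated SIRPalpha as control inhibitor.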

[6] = target: T1, Tyrosine-protein phosphatase non-receptor type substrate 1 (Homo sapiens) + Leukocyte surface antigen CD47 (Homo sapiens); test: CD47-SIRPalpha protein protein interaction - Alpha assay qHTS validation (AID 1347059);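 also: bead proximity luminescence from CD47 binding SIRPalpha after compound preincubation with SIRPalpha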
Summary of the method: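 Binding is measured by AlphaScreen proximity: Ni-NTA acceptor beads capture His-CD47, streptavidin donor beads capture biotin-SIRPalpha. Each of three additions (SIRPalpha with compound, CD47, beads) incubates 30 min at room temperature protected from light.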

[7] = target: Parathyroid hormone/parathyroid hormone-related peptide receptor (Homo sapiens) (UniProt Q03431); test: qHTS for PTHR1 Agonists: Optimization Screen against the NCGC LOPAC library (AID 1347079);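 also: GloSensor cAMP luminescence in HEK-293 GP2 cells expressing human PTHR1 with IBMX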
Summary of the method: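 Agonist readout: GloSensor cAMP luminescence, read after 15 min at room temperature. HEK-293-derived GP2 line carries PTHR1; compounds tested as a titration for 1 hr at 37C in presence of IBMX. M-PTH (1-15) served as control.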

[8] = qHTS of pediatric cancer cell lines to identify multiple opportunities for drug repurposing: Primary screen for TC32 cells (AID 1347089); also: nearly all actives have a fitted effect of over 60% in size
Summary of the method: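 TC32 cells, 500-1,000/well in growth medium, compound-treated 48 h at 37 °C; viability from CellTiter-Glo luminescence. Primary screen: MIPE 11-point (0.78 nM–46 µM final), NPC 8-point (0.59 nM–46 µM final); confirmatory at 11-point dilutions.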

[9] = qHTS of pediatric cancer cell lines to identify multiple opportunities for drug repurposing: Primary screen for DAOY cells (AID 1347090); also: series mostly up to about 46 µM; nearly all actives have a fitted effect of over 55% in size
Summary of the method: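 Cell viability, CellTiter-Glo luminescence; 500-1,000 cells/well, 8- or 11-point titration, 48 h compound exposure at 37 degrees C, 5% CO2. Controls: DMSO neutral, bortezomib 2.3 µM final as positive.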

T1 sequence (P78324 whole entry, looked up): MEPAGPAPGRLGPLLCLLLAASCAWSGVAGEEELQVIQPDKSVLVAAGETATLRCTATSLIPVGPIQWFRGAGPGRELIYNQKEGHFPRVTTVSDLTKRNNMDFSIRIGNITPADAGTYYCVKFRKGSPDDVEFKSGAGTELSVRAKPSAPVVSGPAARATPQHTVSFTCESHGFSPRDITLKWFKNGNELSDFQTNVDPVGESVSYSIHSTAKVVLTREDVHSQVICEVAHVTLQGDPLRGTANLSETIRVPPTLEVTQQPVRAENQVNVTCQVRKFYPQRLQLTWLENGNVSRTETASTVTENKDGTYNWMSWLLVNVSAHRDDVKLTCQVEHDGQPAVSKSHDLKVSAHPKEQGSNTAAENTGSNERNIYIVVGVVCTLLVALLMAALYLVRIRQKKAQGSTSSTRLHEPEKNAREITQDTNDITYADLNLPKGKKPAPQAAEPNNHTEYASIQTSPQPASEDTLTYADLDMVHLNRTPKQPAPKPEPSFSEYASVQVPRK
T1 sequence (Q08722 whole entry, looked up): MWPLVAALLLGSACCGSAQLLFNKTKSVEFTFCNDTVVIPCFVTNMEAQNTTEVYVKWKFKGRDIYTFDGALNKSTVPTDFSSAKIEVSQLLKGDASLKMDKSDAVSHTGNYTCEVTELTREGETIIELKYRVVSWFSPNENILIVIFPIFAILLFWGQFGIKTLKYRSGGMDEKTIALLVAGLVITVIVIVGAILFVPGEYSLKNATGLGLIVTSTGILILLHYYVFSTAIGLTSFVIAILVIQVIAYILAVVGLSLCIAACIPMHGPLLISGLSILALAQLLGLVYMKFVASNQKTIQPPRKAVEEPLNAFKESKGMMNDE
Chain of Atrial natriuretic peptide receptor 2 (Homo sapiens) (P20594 whole entry, looked up): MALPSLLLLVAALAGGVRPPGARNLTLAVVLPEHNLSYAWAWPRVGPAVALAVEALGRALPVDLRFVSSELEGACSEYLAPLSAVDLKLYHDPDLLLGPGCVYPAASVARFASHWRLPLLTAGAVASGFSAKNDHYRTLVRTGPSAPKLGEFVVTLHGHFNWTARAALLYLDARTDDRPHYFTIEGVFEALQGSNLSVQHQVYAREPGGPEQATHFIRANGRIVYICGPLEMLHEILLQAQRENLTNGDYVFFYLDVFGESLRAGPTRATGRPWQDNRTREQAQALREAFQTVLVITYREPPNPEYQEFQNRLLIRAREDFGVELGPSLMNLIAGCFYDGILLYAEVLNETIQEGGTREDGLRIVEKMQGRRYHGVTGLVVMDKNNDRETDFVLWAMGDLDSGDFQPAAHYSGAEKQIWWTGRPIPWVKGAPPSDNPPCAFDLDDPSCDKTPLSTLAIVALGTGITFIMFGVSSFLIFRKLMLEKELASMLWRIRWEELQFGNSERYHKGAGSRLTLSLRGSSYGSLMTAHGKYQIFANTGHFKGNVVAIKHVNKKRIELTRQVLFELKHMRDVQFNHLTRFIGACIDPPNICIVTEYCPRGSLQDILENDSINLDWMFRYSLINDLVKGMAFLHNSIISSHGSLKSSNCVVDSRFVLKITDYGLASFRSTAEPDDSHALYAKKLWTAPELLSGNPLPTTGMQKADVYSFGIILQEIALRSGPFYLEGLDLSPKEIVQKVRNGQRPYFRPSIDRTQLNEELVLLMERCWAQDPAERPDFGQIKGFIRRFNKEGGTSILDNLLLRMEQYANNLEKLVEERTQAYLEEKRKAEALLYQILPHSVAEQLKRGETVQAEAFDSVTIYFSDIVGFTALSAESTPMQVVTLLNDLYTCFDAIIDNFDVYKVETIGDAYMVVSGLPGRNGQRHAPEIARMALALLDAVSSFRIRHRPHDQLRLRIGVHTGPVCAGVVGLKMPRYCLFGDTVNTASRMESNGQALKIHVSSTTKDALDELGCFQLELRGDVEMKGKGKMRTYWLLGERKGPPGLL
Chain of Parathyroid hormone/parathyroid hormone-related peptide receptor (Homo sapiens) (Q03431 whole entry, looked up): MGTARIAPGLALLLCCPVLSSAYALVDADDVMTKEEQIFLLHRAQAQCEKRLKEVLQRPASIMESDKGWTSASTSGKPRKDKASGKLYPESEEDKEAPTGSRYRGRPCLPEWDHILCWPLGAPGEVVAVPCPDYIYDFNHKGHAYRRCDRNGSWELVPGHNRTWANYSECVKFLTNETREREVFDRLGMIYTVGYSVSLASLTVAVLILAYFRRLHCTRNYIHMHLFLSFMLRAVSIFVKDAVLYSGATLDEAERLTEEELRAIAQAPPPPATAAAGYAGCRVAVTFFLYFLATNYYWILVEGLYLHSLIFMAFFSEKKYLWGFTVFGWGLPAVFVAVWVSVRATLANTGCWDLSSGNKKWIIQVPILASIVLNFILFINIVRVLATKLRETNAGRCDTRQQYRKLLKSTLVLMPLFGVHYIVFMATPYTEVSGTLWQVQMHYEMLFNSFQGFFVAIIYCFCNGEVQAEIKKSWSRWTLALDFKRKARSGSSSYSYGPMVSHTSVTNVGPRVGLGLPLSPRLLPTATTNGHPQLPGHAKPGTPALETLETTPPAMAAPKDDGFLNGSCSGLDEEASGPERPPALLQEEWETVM

**Q.** For `N#Cc1ccnc(N2C(=O)CC[C@H]2C(=O)N(c2cncc(F)c2)[C@H](C(=O)NC2CC(F)(F)C2)c2ccccc2Cl)c1`, which Potency [1] is on record?
**A.** inactive

**Q.** For `CC(C#N)C(C)O[C@@H]1O[C@H](CO)[C@@H](O)[C@H](O)[C@H]1O` (some centres undefined), which Potency [1] is on record?
**A.** inactive

**Q.** For `O=C(c1ccc(C#Cc2cccc(F)c2)cn1)N1CC2CC2C1` (centres undefined), which Potency [1] is on record?
**A.** inactive

**Q.** With `CCc1nc(C(N)=O)c(Nc2ccc(N3CCC(N4CCN(C)CC4)CC3)c(OC)c2)nc1NC1CCOCC1` as the molecule, how does the Potency [1] read?
**A.** 5.7 µM (active)

**Q.** Which Potency [1] does the source give for `CCOc1c2c(c(OCC)c3ccccc13)C(=O)N(c1ccc(CC(=O)NS(=O)(=O)c3ccccc3)cc1)C2` here?
**A.** inactive

**Q.** For `COc1cc(/C=C/C(=O)O[C@H]2[C@H](OC(=O)/C=C/c3cc(OC)c(O)c(OC)c3)O[C@H](CO[C@@H]3O[C@H](CO)[C@@H](O)[C@H](O)[C@H]3O)[C@@H](O)[C@@H]2O)ccc1O`, which Potency [1] is on record?
**A.** inactive

**Q.** With `N[C@H]1C[C@H]1c1ccc(-c2cccc(O)c2)cc1` as the molecule, how does the Potency [1] read?
**A.** inactive

**Q.** For `COCC(=O)N1CCc2cc(-c3csc(NC(=O)c4cc(OC)cc(OC)c4)n3)ccc21`, which Potency [1] is on record?
**A.** inactive

**Q.** Which Potency [1] does the source give for `C=C(C)[C@@H]1CC[C@](C)(O)[C@@H](OC(=O)c2ccccc2)C1` here?
**A.** inactive

**Q.** With `CC(=O)OCCC(C)CCC1C(C)(O)CCC2C(C)(C)CCCC21C` (centres undefined) as the molecule, how does the Potency [1] read?
**A.** inactive

**Q.** Which Potency [1] does the source give for `CC[C@@H](C(=O)O)[C@@H]1O[C@@H]([C@@H](C)[C@H](O)[C@H](C)C(=O)[C@H](CC)[C@H]2O[C@]3(C=C[C@@H](O)[C@]4(CC[C@@](C)([C@H]5CC[C@](O)(CC)[C@H](C)O5)O4)O3)[C@H](C)C[C@@H]2C)[C@@H](C)C[C@@H]1C` here?
**A.** 2.31 µM (active)

**Q.** With `CC(=O)O[C@@H]1[C@H](O[C@@H]2OC[C@](O)(CO)[C@H]2O)[C@@H](O[C@@H]2O[C@@H](C)[C@H](O)[C@@H](O)[C@H]2O)[C@H](OC(=O)[C@]23CCC(C)(C)C[C@H]2C2=CCC4[C@@]5(C)C[C@H](O)[C@H](O[C@@H]6O[C@H](C(=O)O)[C@@H](O)[C@H](O)[C@H]6O)[C@@](C)(C(=O)O)C5CC[C@@]4(C)[C@]2(C)CC3)O[C@@H]1C` (some centres undefined) as the molecule, how does the activity change, negative = cytotoxicity [1] read?
**A.** 1.88% [at 9.29 µM]

**Q.** Which Potency [1] does the source give for `Cc1nn(C)c(COc2ccc(N3CCN(S(=O)(=O)N(C)C)CC3)cc2)c1-c1cccc2c(CCCOc3cccc4ccccc34)c(C(=O)O)n(CCN3CCOCC3)c12` here?
**A.** inactive

**Q.** For `O=C(NN1CCCCC1)c1nn(-c2ccc(Cl)cc2Cl)c(-c2ccc(C#Cc3ccc(C(F)(F)F)cc3)s2)c1CNS(=O)(=O)N1CCCC1`, which Potency [1] is on record?
**A.** inactive

**Q.** For `CC(=O)O[C@@]1(C)C[C@@H](O)[C@]2(O)C=CO[C@@H](O[C@@H]3O[C@H](CO)[C@@H](O)[C@H](O)[C@H]3O)[C@@H]21`, which Potency [1] is on record?
**A.** inactive

**Q.** For `CC1CCC2C(C)(C)C(O)CCC2(C)C12Cc1c(O)cc3c(c1O2)CN(C(CCC(N)=O)C(=O)O)C3=O` (centres undefined), which Potency [1] is on record?
**A.** inactive

**Q.** With `C[C@@H]1O[C@@H](O[C@H]2[C@H](O[C@H]3CC[C@@]4(C)C(CC[C@]5(C)C4CC=C4C6CC(C)(C)CC[C@]6(C(=O)O[C@@H]6O[C@H](CO[C@@H]7O[C@H](CO)[C@@H](O[C@@H]8O[C@@H](C)[C@H](O)[C@@H](O)[C@H]8O)[C@H](O)[C@H]7O)[C@@H](O)[C@H](O)[C@H]6O)CC[C@]45C)[C@]3(C)CO)OC[C@H](O)[C@@H]2O)[C@H](O)[C@H](O)[C@H]1O` (some centres undefined) as the molecule, how does the outcome [1] read?
**A.** inactive [at 9.29 µM]

**Q.** Which Potency [1] does the source give for `CCOc1ccc(-c2ccc(Cn3c(CC(C)(C)C(=O)O)c(SC(C)(C)C)c4cc(OCc5ccc(C)cn5)ccc43)cc2)cn1` here?
**A.** inactive

**Q.** With `COC(=O)C1=CO[C@@H](O[C@@H]2O[C@H](CO)[C@@H](O)[C@H](O)[C@H]2O)[C@@H]2[C@@H](C)[C@@H](O)C[C@H]12` as the molecule, how does the Potency [1] read?
**A.** inactive

**Q.** With `CN1Cc2c(N)cccc2C(c2ccccc2)C1` (centres undefined) as the molecule, how does the Potency [1] read?
**A.** inactive

**Q.** And the outcome [2]?
**A.** inactive

**Q.** What about the outcome [3] of the same molecule?
**A.** inactive

**Q.** What about the outcome [4] of the same molecule?
**A.** inactive

**Q.** What about the outcome [5] of the same molecule?
**A.** inactive

**Q.** And the outcome [6]?
**A.** inactive

**Q.** What about the outcome [7] of the same molecule?
**A.** inactive

**Q.** And the outcome [8]?
**A.** inactive

**Q.** What about the outcome [9] of the same molecule?
**A.** inactive

**Q.** Which Potency [1] does the source give for `CC(C)=CCC[C@](C)(O[C@@H]1O[C@H](CO[C@@H]2OC[C@@H](O)[C@H](O)[C@H]2O)[C@@H](O)[C@H](O)[C@H]1O)[C@H]1CC[C@]2(C)[C@@H]1[C@H](O)C[C@@H]1[C@@]3(C)CC[C@H](O[C@@H]4O[C@H](CO)[C@@H](O)[C@H](O)[C@H]4O[C@@H]4O[C@H](CO)[C@@H](O)[C@H](O)[C@H]4O)C(C)(C)[C@@H]3CC[C@]12C` here?
**A.** inactive
